Screening data as filed in PubChem.
RE007 growth inh: less growth of the S. pombe RE007 Vpr strain. S. pombe RE007 Vpr strain, BacTiter-Glo ATP luminescence, 24 h. Potency, µM (doses to about 92.2 µM), without a hit: at the top dose activity change, negative = less growth, hits mostly inhibitors. actives 0.21% (n = 360,000). AID 651644; active = well fitted falling curve with a large enough effect; inconclusive = small, poorly fitted or top-dose-only effect; inactive = no such curve, though single readings can be large or run the other way; note: nearly all actives have a fitted effect of over 50% in size
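Fission yeast RE007 carrying one integrated HIV-1 vpr copy, seeded at OD 0.01 in PMG+AL medium with 23 nL pinned compound. Grown 24 h at 30 degrees; viability read by BacTiter-Glo luminescence after 5 min.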
Tb PYK inh: inhibitors of Trypanosoma brucei pyruvate kinase. TbPYK enzyme, Kinase-Glo Plus ATP luminescence, 45 min. Potency, µM (highest dose often 76.8 µM), without a hit: top-dose activity, negative = inhibition, most hits filed as inhibitors. actives 0.12% (n = 410,000). AID 624173; note: nearly all actives have a fitted effect of over 50% in size
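Enzyme and substrate buffer are dispensed first and compound is pin-transferred. ADP at 130 uM final then starts the reaction, which runs 45 min at room temperature. Detection reagent is added for 10 min before luminescence is imaged.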
VACV Venus inh: vaccinia inhibition (Venus reporter). Vaccinia virus Venus reporter expression, fluorescence. Potency, µM (doses to about 36.5 µM), without a hit: at the highest dose activity change, negative = inhibition, usual class: inhibitors. actives 0.46% (n = 330,000). AID 720580; calls by dose curve; tested in A549 cells; note: nearly all actives have a fitted effect of over 30% in size
Vaccinia mCherry: vaccinia inhibition (mCherry reporter) | Vaccinia virus mCherry reporter infection, fluorescence | AID 720579 | actives 0.63% (n = 310,000) | Potency, µM (doses to about 36.5 µM), without a hit: at the highest dose activity change, negative = inhibition, hits mostly inhibitors; calls by dose curve; tested in A549 cells; note: nearly all actives have a fitted effect of over 35% in size
AMA1 RON2 block: inhibitors of Plasmodium falciparum AMA1-RON2 interaction | actives 0.2% (n = 360,000) | AlphaScreen AMA1-biotinylated RON2 peptide binding | Potency, µM (highest dose often 58.2 µM), for the others: top-dose activity change, negative = inhibition, hits mostly inhibitors;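 note: 0% = vehicle wells and -100% = peptide control; nearly all actives have a fitted effect of over 45% in size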
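AMA1 (3D7) with his tag at 25 nM final met compounds first, then biotinylated RON2 peptide at 25 nM; detection used donor plus acceptor beads, 10 µg/mL apiece, read by AlphaScreen after 30 min at room temperature.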
LmPK inhibitor: LmPK (Leishmania mexicana) enzyme inhibition. Q27686. purified LmPK, Kinase-Glo ATP luminescence, 1 h. Potency, µM (doses to about 57.5 µM), inactives show at the top dose activity change, negative = inhibition, usual class: inhibitors. actives 0.37% (n = 290,000). AID 1721
Target sequence (Q27686 whole entry, looked up): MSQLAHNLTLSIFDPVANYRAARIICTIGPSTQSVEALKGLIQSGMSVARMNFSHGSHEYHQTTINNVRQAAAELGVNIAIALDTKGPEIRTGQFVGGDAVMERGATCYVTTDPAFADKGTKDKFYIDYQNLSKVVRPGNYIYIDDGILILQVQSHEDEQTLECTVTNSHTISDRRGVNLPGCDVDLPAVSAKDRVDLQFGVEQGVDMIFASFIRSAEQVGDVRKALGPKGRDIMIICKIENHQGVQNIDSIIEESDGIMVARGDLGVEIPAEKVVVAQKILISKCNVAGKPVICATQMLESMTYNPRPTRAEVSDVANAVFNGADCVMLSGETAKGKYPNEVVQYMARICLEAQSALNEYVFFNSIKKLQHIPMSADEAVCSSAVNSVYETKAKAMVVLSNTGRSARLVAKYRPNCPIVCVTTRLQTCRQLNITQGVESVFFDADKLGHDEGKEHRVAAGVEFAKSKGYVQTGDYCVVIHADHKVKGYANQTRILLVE
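Kinase-Glo luminescence read after 1 h RT reaction of 0.1 nM LmPK with 0.5 mM PEP and 0.1 mM ADP. Activity scaled between uninhibited and enzyme-free controls.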
* hit, by the source's call; i = inactive; ? = inconclusive; . = no result given; [ ] = dose if it differs, or a comment. Shown are actives, neighbours in structure and some others; about 1.3% of the full set was active somewhere. Unless noted, calls come from the whole dose curve; as a rule, active = well fitted curve in the direction sought with a large enough effect; inconclusive = small, poorly fitted or top-dose-only effect, or another doubt; inactive = no such curve, though single readings can be large; an effect the other way counts as inactive or inconclusive. Unless noted, % is set by controls: 0 for no effect and ±100 for the full control effect; potency is the fitted concentration of half-maximal effect.

SMILES	RE007 growth inh	Tb PYK inh	VACV Venus inh	Vaccinia mCherry	AMA1 RON2 block	LmPK inhibitor
CC(=O)[O][Hg][c]1ccccc1	.	?	?	20µM*	.	.
NC(=O)CCCn1c(C(=O)c2ccc(Cl)cc2)c2ccc([N+](=O)[O-])cc2[n+]1[O-]	3.4%	2.0%	?	?	3.0%	.
Cc1cc(C)cc(-n2ccnc2SCC(=O)Nc2nnc(C)s2)c1	.	-4.7%	-10.2%	-20.2%	.	.
CCn1c(-c2ccccc2O)n[nH]c1=S	6.3%	?	-8.1%	-15.1%	21.7%	-1.1%
Oc1c(/C=N/c2ccccn2)sc2ccccc12	-15.3%	-19.3%	.	.	-3.3%	6.31µM*
O=C(Nc1ccc(N2CCOCC2)c(Cl)c1)c1ccc([N+](=O)[O-])o1	-6.8%	-5.6%	?	?	-9.1%	-7.9%
Oc1ccc(-c2nc3ccccc3s2)cc1	?	-10.4%	.	.	0.0%	15.8µM*
CC(=O)c1cc(C#N)c(Oc2cc(C)cc(C)c2)nc1C	3.0%	?	-19.3%	-20.9%	3.7%	-3.7%
O=C(c1ccc(-c2nc3ccccc3s2)s1)N1CCOCC1	?	?	-13.5%	i	-3.9%	14.1µM*
Cc1ccc(CNc2ncnc3sc(C(=O)N4CCC[C@H]4C(N)=O)c(C)c23)o1	.	.	-1.7%	-7.8%	.	.
CN(C)CC(C)(O)c1ccc2c(c1)CN(Cc1cccn1-c1ncccn1)CCO2 (centres undefined)	.	.	3.9%	-6.4%	.	.
CC(=O)Oc1ccccc1C(=O)O	14.9%[18.4 µM]	?	-8.0%	-12.5%	-25.8%	.
COc1cccc(/C=N/NC(=O)c2ccc([N+](=O)[O-])cc2Cl)c1O	.	2.9%	?	11.2µM*	57.1%	-4.6%
CCCS(=O)(=O)NCCc1sc2nc(-c3ccc(F)cc3)nn2c1C	.	4.2%	?	?	.	.
Cc1ccc(C)c(Nc2nn3c(=O)c4ccc(C(=O)NCCC5=CCCCC5)cc4nc3s2)c1	.	1.4%	?	?	.	.
COc1ccc2c(c1)-c1nc(-n3ncc(C(=O)NCc4cccc(C)n4)c3C3CC3)ncc1CC2	.	.	-3.2%	-3.3%	.	.
COc1ccccc1N1CCN(c2ccnc3cc(Cl)ccc23)CC1	-27.9%	-1.2%	-28.2%	11.2µM*	-19.3%	-2.0%
N/C(=N\OC(=O)c1cccc(Cl)c1)c1ccccn1	-27.8%	-20.2%	-9.2%	-5.7%	45.5%	14.1µM*
CC(Nc1nc(-c2ccc(F)cc2)cs1)c1nc2cc(Cl)c(Cl)cc2n1CCCO (centres undefined)	1.9%	-5.1%	?	10µM*	11.8%	.
CCSC1(SCC)N=C(N)C2(C#N)C(c3ccc(OC)c(OC)c3OC)C12C#N (centres undefined)	5.62µM*	-10.7%	-10.0%	.	-9.5%	4.2%
CCN(CC)CCN(C)c1ccc(/C=C/c2ccnc3ccccc23)cc1	.	.	-12.1%	-9.8%	.	.
O=C(CNC(=O)c1ccccc1)N/N=C/c1ccc([N+](=O)[O-])s1	-11.6%	2.8%	10µM*	10µM*	4.9%	0.4%
CC[C@@]1(C(=O)OC)N[C@H](CN(C)C(=O)Nc2ccc(C(F)(F)F)cc2)[C@@H]2C(=O)N(Cc3ccccc3)C(=O)[C@@H]21	-15.6%	-7.3%	-4.6%	-3.5%	4.2%	.
C#CC1(OC(C)=O)CCC2C3CCC4=CC(OC(C)=O)CCC4C3CCC21C (centres undefined)	.	-9.1%	.	.	.	.
OCc1ccnc2c(O)cccc12	4.2%	0.3%	.	.	11.2µM*	-6.4%
CC(C)CN(C(=O)c1ccc([N+](=O)[O-])s1)c1c(N)n(Cc2ccccc2)c(=O)[nH]c1=O	0.9%	1.3%	?	20µM*	15.1%	.
Cc1noc(N)c1C(=O)Nc1ccccc1F	0.3%	-4.2%	7.94µM*	i[1.46 µM]	-14.0%	-2.5%
Cc1cc(/C(N)=N/OC(=O)c2ccc(Cl)cc2)no1	-24.2%	-3.4%	-11.8%	i	-3.7%	15.8µM*
